Outcome data for one compound are collected here from PubChem BioAssay (EPA / NIEHS).

This experiment in a line: Tanguay_ZF_120hpf_MUSC: Oregon State University Tanguay Lab 120 Hour Post-fertilization zebrafish Assay for Muscle Malformation (AID 2284401). The gist of the method:
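Scored as a binary brightfield endpoint at 120 hpf, fitted versus DMSO. Single dechorionated wild-type (Tropical 5D) zebrafish embryos per well, statically exposed at 28C from 6 hpf onward with final DMSO 0.64%.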

Activity calls are given as the source filed them. How the source made its calls: active means hit-call score of the fitted dose curve at least 0.9, where 1 is the maximum; inactive means score below 0.9.

Turning to `C=CC(=O)OCC(F)(F)C(F)(F)C(F)(F)COC(=O)C=C`, the result was inactive.
